CHX counter: affects cycloheximide protein synthesis inhibition readout, counter-screen; cell reporter, cycloheximide protein synthesis inhibition counterscreen; max response, %; hit rate 12% among 300,000; AID 2314; in the data active = max response mostly above about 13%, no sharp cut-off; inactive = mostly below about 14%; note: read at 38.3 µM for the half of the compounds with a filed dose
Lassa entry inh: blocks Lassa virus binding to or entry into cells | AID 540256 | Potency, µM (highest dose often 37.9 µM), actives largely listed as inhibitors | hit rate 1.2% among 300,000 | Lassa virus pseudotype entry inhibition, cell reporter; calls by dose curve; tested in HEK293 cells; note: nearly all actives have a fitted effect of over 50% in size
VACV mCherry inh: inhibitors of vaccinia virus infection (mCherry reporter signal). hit rate 0.63% among 310,000. Vaccinia virus mCherry reporter infection, fluorescence. Potency, µM (doses to about 36.5 µM), hits mostly inhibitors; calls by dose curve; tested in A549 cells; note: nearly all actives have a fitted effect of over 35% in size
MARV entry inh: blocks Marburg virus binding to or entry into cells | Marburg virus pseudotyped entry inhibition, cell reporter | Potency, µM (highest dose often 37.8 µM), hits mostly inhibitors | hit rate 1.8% among 300,000 | AID 540276; calls by dose curve; tested in HEK293 cells
Shiga toxin inh: inhibitors of Shiga toxin in Vero cells; Vero cells, Shiga toxin protein synthesis inhibition reporter; inhibition, % at 38.7 µM; hit rate 9.2% among 290,000; AID 2315; in the data active = inhibition mostly above about 28%, no sharp cut-off; inactive = mostly below about 43%
VACV Venus inh: vaccinia inhibition (Venus reporter). AID 720580. hit rate 0.46% among 330,000. Vaccinia virus Venus reporter expression, fluorescence. Potency, µM (highest dose often 36.5 µM), hits mostly inhibitors; calls by dose curve; tested in A549 cells; note: nearly all actives have a fitted effect of over 30% in size
Hits are given with their value. Only a selection was taken, and hits are over-represented in it overall.

Results for COc1ccccc1Nc1ncnc2sccc12 ?
CHX counter: inactive; Shiga toxin inh: inactive

Results for Cc1cccc(-c2nc(S(=O)(=O)c3ccccc3)c(N3CCN(c4ccccc4)CC3)o2)c1 ?
Lassa entry inh: inactive; VACV mCherry inh: inactive; MARV entry inh: inactive; VACV Venus inh: inactive

How did CCCC(=O)NC(=S)Nc1cccc(C(C)=O)c1 do in these assays?
CHX counter: inactive; Lassa entry inh: inactive; MARV entry inh: inactive; Shiga toxin inh: inactive; VACV Venus inh: inactive

Results for Cc1ccc(CNc2ccc(N3C(=O)CC(C)C3=O)cc2[N+](=O)[O-])cc1 (configuration not stated) ?
CHX counter: inactive; Lassa entry inh: inactive; VACV mCherry inh: inactive; MARV entry inh: inactive; Shiga toxin inh: inactive; VACV Venus inh: inactive

How did COc1ccc(-c2csc(NC3=NCCCCC3)n2)cc1 do in these assays?
CHX counter: 33; Lassa entry inh: inconclusive; VACV mCherry inh: inactive; MARV entry inh: inconclusive; Shiga toxin inh: 108; VACV Venus inh: inactive

Results for CCOc1ccccc1NC(=O)C(=O)N/N=C/c1cc(Br)ccc1O ?
CHX counter: inactive; Lassa entry inh: 1.58µM; VACV mCherry inh: inconclusive; MARV entry inh: 2.51µM; Shiga toxin inh: inactive; VACV Venus inh: inactive

How did COC(=O)N[C@@H](c1cccc(C)c1)[C@]1(C(C)=O)CCCC1=O do in these assays?
MARV entry inh: inactive

Results for COc1cc2c(cc1OC)C1C(=O)c3ccc4c(c3OC1CO2)CC(C(C)C)O4 (configuration not stated) ?
Lassa entry inh: inconclusive; VACV mCherry inh: inconclusive; MARV entry inh: 3.5µM; VACV Venus inh: inactive

Results for Cc1ccc(-c2nn(-c3ccccc3)cc2NC(=O)c2ccccc2)cc1 ?
CHX counter: 18.6; Lassa entry inh: inactive; VACV mCherry inh: inactive; MARV entry inh: inactive; Shiga toxin inh: 43.7; VACV Venus inh: inactive

Results for COc1ccccc1C(=O)Nc1ccc(NC(=O)C2CCCCC2)nc1 ?
CHX counter: inactive; Lassa entry inh: inactive; VACV mCherry inh: inactive; MARV entry inh: inactive; Shiga toxin inh: inactive; VACV Venus inh: inactive

Results for O=C(Oc1ccc(-c2cnc3ccccc3n2)cc1)c1ccco1 ?
CHX counter: 23; Lassa entry inh: inactive; MARV entry inh: inconclusive; Shiga toxin inh: inactive

What do the screens show for `COCCNC(=O)/C(C#N)=C/C=C/c1ccccc1`?
CHX counter: 17; Lassa entry inh: inactive; VACV mCherry inh: inactive; MARV entry inh: inconclusive; Shiga toxin inh: inactive; VACV Venus inh: inactive

Results for Cc1cccc(Nc2nnc(SCC(=O)Nc3ccccc3[N+](=O)[O-])s2)c1C ?
CHX counter: 27; Lassa entry inh: inconclusive; VACV mCherry inh: inactive; MARV entry inh: inconclusive; Shiga toxin inh: inactive; VACV Venus inh: inactive

What do the screens show for `COCCNC(=O)C1CCCN(C(=O)c2cncc(Br)c2)CC1` (configuration not stated)?
VACV mCherry inh: inactive; VACV Venus inh: inactive

How did Cc1ccc(C)c(C(=O)O/N=C(\N)c2ccc(Br)cc2)c1 do in these assays?
CHX counter: inactive; Lassa entry inh: inconclusive; MARV entry inh: inconclusive; Shiga toxin inh: inactive

What do the screens show for `CCOC(=O)c1sc2ccccc2c1S(=O)(=O)N1CCN(c2cccc(OC)c2)CC1`?
Lassa entry inh: inconclusive; VACV mCherry inh: inactive; VACV Venus inh: inactive

What do the screens show for `CCOc1ccc(NC(=O)c2ccccc2CO)cc1`?
CHX counter: 31; Lassa entry inh: inactive; VACV mCherry inh: inactive; MARV entry inh: inactive; Shiga toxin inh: inactive; VACV Venus inh: inactive

Results for COc1ccccc1Nc1ncnc2nc[nH]c12 ?
CHX counter: inactive; Lassa entry inh: inactive; MARV entry inh: inactive; Shiga toxin inh: inactive

How did BrC(=C\c1ccccc1)/C=N/Nc1nc(N2CCOCC2)nc(N2CCOCC2)n1 do in these assays?
CHX counter: inactive; Lassa entry inh: inactive; VACV mCherry inh: inactive; MARV entry inh: 7.94µM; Shiga toxin inh: inactive; VACV Venus inh: inactive

How did CCOc1ccccc1NC(=O)COc1ccc2c(c1)OCO2 do in these assays?
CHX counter: inactive; Lassa entry inh: inactive; VACV mCherry inh: inconclusive; MARV entry inh: inconclusive; Shiga toxin inh: 59; VACV Venus inh: inactive

How did CCOC(=O)c1ccc(N=NN(C)C)cc1 do in these assays?
CHX counter: 31; Lassa entry inh: inactive; VACV mCherry inh: inactive; MARV entry inh: inconclusive; Shiga toxin inh: 91; VACV Venus inh: inactive

Results for C(=N\Nc1ccc2nncn2n1)/c1ccccn1 ?
CHX counter: inactive; Lassa entry inh: inconclusive; VACV mCherry inh: inconclusive; MARV entry inh: inconclusive; Shiga toxin inh: inactive; VACV Venus inh: inconclusive

How did COc1ccc(N2C(=O)C3C(C2=O)C(C(=O)c2ccc(Cl)cc2)N2CCCC32)cc1 (configuration not stated) do in these assays?
CHX counter: 34; Lassa entry inh: inactive; VACV mCherry inh: inactive; MARV entry inh: inconclusive; Shiga toxin inh: 90; VACV Venus inh: inactive

How did Cc1nn(-c2ccccc2)c(Cl)c1/C=N\NC(=O)c1cnccn1 do in these assays?
CHX counter: inactive; Lassa entry inh: inactive; VACV mCherry inh: inactive; MARV entry inh: inactive; Shiga toxin inh: inactive; VACV Venus inh: inactive

How did CCOC(=O)C1CCN(c2c(Nc3ccc4c(c3)OCCO4)c(=O)c2=O)CC1 do in these assays?
CHX counter: 60; Lassa entry inh: inactive; VACV mCherry inh: inconclusive; MARV entry inh: inactive; Shiga toxin inh: 88; VACV Venus inh: inactive

Results for COc1ccc(C2/C=C\CN(C(=O)c3ccccc3)C(Cc3ccccc3)C(=O)N2Cc2ccc(F)cc2)cc1 (configuration not stated) ?
CHX counter: inactive; Shiga toxin inh: inactive

What do the screens show for `COc1ccc(Cl)cc1NC(=O)CN(C)C1CCCCC1`?
CHX counter: inactive; Lassa entry inh: inactive; VACV mCherry inh: inactive; MARV entry inh: inconclusive; Shiga toxin inh: inactive; VACV Venus inh: inactive

Results for COC(=O)[C@H]1C(=O)C[C@@](C)(O)[C@@H](C(=O)OC)[C@@H]1c1ccccc1F ?
MARV entry inh: inactive

How did CN(C)CC(=O)N1CCc2ccccc2C1 do in these assays?
CHX counter: inactive; Lassa entry inh: inactive; VACV mCherry inh: inactive; MARV entry inh: inactive; Shiga toxin inh: inactive; VACV Venus inh: inactive

Results for CCn1nnc2c(N3CCCC3)ncnc21 ?
VACV mCherry inh: inactive; VACV Venus inh: inactive

What do the screens show for `O=C(Nc1cccnc1Cl)c1cccc(F)c1`?
CHX counter: inactive; Shiga toxin inh: inactive

Results for O=C(Nc1nc(-c2ccccc2)cs1)c1ccco1 ?
CHX counter: 89; Lassa entry inh: inactive; VACV mCherry inh: inactive; MARV entry inh: inactive; Shiga toxin inh: 122; VACV Venus inh: inactive

How did O=C(C1CCN(c2nc3ccc(Br)cc3s2)CC1)N1CCC2(CC1)OCCO2 do in these assays?
CHX counter: 30; Lassa entry inh: inactive; MARV entry inh: inconclusive; Shiga toxin inh: 59; VACV Venus inh: inactive

What do the screens show for `O=C(CCCOc1ccccc1)Nc1ncccn1`?
CHX counter: 32; Lassa entry inh: inactive; VACV mCherry inh: inactive; MARV entry inh: inconclusive; Shiga toxin inh: 38; VACV Venus inh: inactive
